# Results reported in PubChem BioAssay (EPA / NIEHS).
# Some structures have more than one record in an assay (separate samples or runs), and their calls can disagree. The source made the active and inactive calls. The calls were made as follows: active = hit-call score of the fitted dose curve at least 0.9, where 1 is the maximum; inactive = score below 0.9.
# Assay: ATG_GATA_CIS: Attagene CIS-FACTORIAL HepG2 Assay for human GATA Binding Protein (AID 2282944)
# Settings: HepG2 GATA cis-element reporter, Attagene multiplex mRNA; actives raise or lower the signal
# Experimental: ATG_CIS is a cell-based, multiplexed-readout assay that uses HepG2, a human liver cell line, with measurements taken at 24 hours after chemical dosing in a 24-well plate.ATG_GATA_CIS is one of 52 assay component(s) measured or calculated from the ATG_CIS assay. It is designed to make measurements of mRNA induction, a form of inducible reporter, as detected with fluorescence intensity signals by Reverse transcription polymerase chain reaction (RT-PCR) and Capillary electrophoresis technology.Data from the assay component ATG_GATA_CIS was analyzed into 1 assay endpoint. This assay endpoint, ATG_GATA_CIS, was analyzed with bidirectional fitting relative to DMSO as the negative control and baseline of activity. Using a type of inducible reporter, measures of mRNA for gain or loss-of-signal activity can be used to understand the reporter gene at the transcription factor-level as they relate to the gene GATA1. Furthermore, this assay endpoint can be referred to as a primary readout, because this assay has produced multiple assay endpoints where this one serves a reporter gene function. To generalize the intended target to other relatable targets, this assay endpoint is annotated to the dna binding intended target family, where the subfamily is GATA proteins.
# Human liver HepG2 cells are transiently transfected with multiple reporter transcription units (MRTUs) in 6-well plates using FuGene 6 reagent (Roche; 3 ml FuGene/1 mg DNA). The MRTU constructs are regulated by a cis-regulating element (promoter). […] A major difference between the CIS and TRANS system is that in CIS activities of endogenous TFs are measured, whereas the TRANS assay evaluates changes in activities of exogenous, chimeric NR-Gal4 proteins. […] At the end of 24 hour incubation, total RNA was isolated using TriZol reagent (Invitrogen). The isolated RNA is then reverse-transcribed using oligo(dT) primer and Mo-MLV reverse transcriptase (Invitrogen) with DNAse I (Ambion) treatment for 30 min. The one-tenth of the produced cDNA was amplified by PCR using Taq DNA polymerase (Invitrogen) and two reporter sequence-specific primers. The PCR products were fluorescently labeled by primer extension with 6-arboxyfluorescein (6-FAM) 5'-labeled reporter sequence-specific primer (2 min at 95 C, 20 s at 68 C and 10 min at 72 C) and these products were digested with 5U of HpaI (New England Biolabs) for 2h at 37 C. The fragments were purified using Qiaquick PCR columns (Qiagen), analyzed on an ABI 3130xL genetic analyzer (Applied Biosystems) with peak positions identified by using a set of X-rhodamine (ROX)-labeled MapMarker1000 molecular weight standards (BioVentures). The raw capillary electrophoresis data was processed using Attagraph software (Attagene).
SMILES,outcome,AC50
Oc1ccccc1,inactive,
O=C1CCC(C2CCCCC2)CC1,inactive,187 µM (active)
CN1C(=O)N(c2ccccc2Br)Cc2cnc(Nc3ccc4c(c3)OCC(CO)O4)nc21 (stereo not given),inactive,
CCOC(=O)O[C@H](C)OC(=O)c1ccc2c(c1)cc(C(=O)NC1CCN(C(C)C)CC1)n2Cc1cc(-c2ccc(Cl)s2)on1,inactive,
CCCCCc1ccc(N)cc1,inactive,
CN(C)C(=O)C1(N2CCCCC2)CCN(CC[C@@]2(c3ccc(Cl)c(Cl)c3)CN(C(=O)c3ccccc3)CCO2)CC1,inactive,
O=C(O)Cn1c(=O)n(Cc2ccc(Br)cc2F)c(=O)c2ccc(Cl)cc21,inactive,
Clc1ccccc1C(c1ccccc1)(c1ccccc1)n1ccnc1,,15.6 µM (active)
O=C1O[C@H]([C@@H](O)CO)C(O)=C1O,inactive,
CCN(CC)C(=O)c1cc(S(=O)(=O)Cc2ccccc2)c(N2CCC(c3ccccc3)CC2)cc1N(CC)CCN(C)C,inactive,
Cc1cc(F)ccc1-c1cc(N2CC[C@@H](O)[C@H]2CO)ncc1N(C)C(=O)C(C)(C)c1cc(C(F)(F)F)cc(C(F)(F)F)c1,inactive,
CCCOC(=O)c1cc(O)c(O)c(O)c1,inactive,
CC(O)CC(C)(C)O (stereo not given),inactive,
O=c1c(-c2ccc(O)cc2)coc2cc(O)cc(O)c12,inactive,
O=CCCCC=O,inactive,
CCCCCCCCCCCCO,inactive,
CCCCCCCCCCCC[N+](C)(C)C,inactive,
Cc1cccc2ccccc12,inactive,
O=c1[nH]sc2ccccc12,inactive,
Cc1oc2c(NC(=O)c3c(Cl)cccc3Cl)cccc2c1C(C)(C)O,inactive,

SMILES,outcome,AC50
Cc1cc2c(cc1C(F)(F)F)N(C(=O)Nc1ccc(Oc3cccnc3C)nc1)CC2,inactive,
CC(=O)N1CCN(c2ccc(OC[C@H]3CO[C@](Cn4ccnc4)(c4ccc(Cl)cc4Cl)O3)cc2)CC1,inactive,
NC(=O)c1nc(-c2cccc(-c3cc(F)ccc3OCC(F)(F)C(F)(F)F)c2)n[nH]1,inactive,
COc1ccc2cc(S(=O)(=O)N[C@H](CC(=O)N[C@H](Cc3ccc(CN4[C@H](C)CCC[C@@H]4C)cc3)C(=O)N(C)C(C)C)c3ccc4c(c3)OCO4)ccc2c1,inactive,
CO[C@H]1/C=C/O[C@@]2(C)Oc3c(C)c(O)c4c(O)c(c(/C=N/N5CCN(C)CC5)c(O)c4c3C2=O)NC(=O)/C(C)=C\C=C\[C@H](C)[C@H](O)[C@@H](C)[C@@H](O)[C@@H](C)[C@H](OC(C)=O)[C@@H]1C,inactive,
COc1cc(C(=O)NC2CCN(C)CC2)ccc1Nc1ncc2c(n1)N(C1CCCC1)CC(F)(F)C(=O)N2C,inactive,
NCc1cccc(C2CCN(C(=O)c3ccc(C#Cc4ccccc4F)o3)CC2)c1,inactive,
O=C(OCCCCCCOC(=O)c1ccccc1)c1ccccc1,inactive,
OC12N=C(c3ccccc3)SC1Cc1cc(Cl)ccc12 (stereo not given),inactive,
CN(C)c1ccc(C(=C2C=CC(=[N+](C)C)C=C2)c2ccc(N(C)C)cc2)cc1,inactive,
C[C@]12CC[C@@H]3c4ccc(O)cc4CC[C@H]3[C@@H]1CCC2=O,inactive,
CC1(C)NC(=O)N(c2ccc([N+](=O)[O-])c(C(F)(F)F)c2)C1=O,inactive,
C[C@]12CC[C@@H]3c4ccc(O)cc4CC[C@H]3[C@@H]1CC[C@H]2O,inactive,
Cc1occc1C(=O)Nc1ccc(C(=O)N2CCC(F)(F)/C(=C\C(=O)N3CCC(N4CCCCC4)CC3)c3ccccc32)cc1,,46.7 µM (active)
CCCCCCCCCCCO,inactive,
O=C(O)c1ccccc1C(=O)OCc1ccccc1,inactive,
CCCC(=O)OCCC(C)C,inactive,
Cc1ncc(CO)c(CO)c1O,inactive,
CCN(Cc1cccnc1)C(=O)c1cccc(Cl)c1[C@]1(C)C(=O)N(Cc2ccc(OC)cc2OC)c2ccc(Cl)cc21,inactive,
